SW480 rerep = induces DNA re-replication in SW480 colon adenocarcinoma cells; SW480 DNA re-replication, Hoechst DNA content imaging, 48 h; Potency, µM (top dose mostly 46.1 µM), for inactives: top-dose re-replication activation, actives largely listed as activators; 1.8% of 340,000 active; AID 624297; also: % of control where 0% means no effect; nearly all actives have a fitted effect of over 55% in size
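Readout is total intensity of Hoechst-stained nuclei, excited at 405 nm and collected at 500-530 nm. Compound treatment lasted 48 hr at 37 C in 5% CO2 before staining.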
KB-3-1 tox = KB-3-1 parental cell cytotoxicity; KB-3-1 viability, CellTiter-Glo ATP luminescence, 72 h; Potency, µM (highest dose often 46.1 µM), usual class: cytotoxic; 1.4% of 400,000 active; AID 1347075; also: % is scaled to controls: 0 for no effect and ±100 for the full control effect; nearly all actives have a fitted effect of over 60% in size
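Luminescent ATP read-out (CellTiter-Glo) measures survival of drug-naive KB-3-1 cells after 72 h compound exposure at 37 °C. Titration series was screened from lowest to highest concentration, with DMSO vehicle plates as background controls.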
KB-V1 cytotox = KB-V1 MDR subline cytotoxicity. AID 1347076. Potency, µM (top dose mostly 46.1 µM), most hits filed as cytotoxic. 3.4% of 400,000 active. KB-V1 MDR cells viability, CellTiter-Glo, 72 h; also: % is scaled to controls: 0 for no effect and ±100 for the full control effect; nearly all actives have a fitted effect of over 60% in size
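Cytotoxicity via CellTiter-Glo luminescence after 72 h compound exposure at 37 degrees C. Cells: drug-selected KB-V1 line, DMEM phenol-red free plus 10% FBS. Compounds tested at multiple concentrations; normalized data fitted to concentration-effect curves.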
MCF10A rerep = induces DNA re-replication in MCF 10a normal breast cells; Potency, µM (titrated, usually from 46.1 µM), without a hit: at the highest dose activity, positive = re-replication, usual class: activators; AID 624296; 2.9% of 350,000 active; MCF 10A DNA re-replication, Hoechst nuclear intensity, 48 h; also: % of control where 0% means no effect; nearly all actives have a fitted effect of over 50% in size
HT1080NT lethal = kills 2HG-producing HT-1080-NT fibrosarcoma cells | HT-1080-NT fibrosarcoma viability, CellTiter-Glo ATP luminescence, 48 h | Potency, µM (top dose mostly 46.1 µM), for inactives: top-dose activity, negative = less viability, usual class: cytotoxic | 1.6% of 360,000 active | AID 686970;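 also: NT is the 2HG producing partner of a matched IDH1 knockdown line; 0% = DMSO-treated cells and -100% = media-only wells without cells; nearly all actives have a fitted effect of over 55% in size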
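750 cells/well, RPMI + 5% FBS; 2 h settle, compound pin-transfer, 48 h at 37 degrees C. CellTiter-Glo 10 min RT, luminescence. Normalized to DMSO and media-only wells.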
HT1080 IDH1KD tx = HT-1080 IDH1 knockdown cell toxicity (counter line) | HT-1080 IDH1 knockdown viability, ATP luminescence, 48 h | Potency, µM (top dose mostly 46.1 µM), without a hit: at the highest dose activity, negative = toxicity, most hits filed as cytotoxic | 2% of 360,000 active;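 also: 0% = DMSO wells and -100% = cell-free medium wells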
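CellTiter-Glo luminescence after 48 h compound exposure at 37 degrees C of IDH1-knockdown HT-1080 cells in 5% FBS RPMI. %Activity scaled between DMSO wells and cell-free media wells, with curves fitted and assigned curve classes.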
* = called active by the depositor; i = inactive; ? = inconclusive; nt = no result given; ! = a repeat was not active; [ ] = dose if it differs, or a comment. Shown are actives, neighbours in structure and some others; about 8% of the full set was active somewhere. Calls follow the shape of the dose curve; as a rule, active = well fitted curve in the direction sought with a large enough effect; inconclusive = small, poorly fitted or top-dose-only effect, or another doubt; inactive = no such curve, though single readings can be large; an effect the other way counts as inactive or inconclusive. Potency is read from the fitted curve at half-maximal effect.

SMILES	SW480 rerep	KB-3-1 tox	KB-V1 cytotox	MCF10A rerep	HT1080NT lethal	HT1080 IDH1KD tx
O=C(OCC(=O)N1CCCC1=O)C1CCN(S(=O)(=O)c2c(Cl)cccc2Cl)CC1	?	i	i	-23%	0%	-2%
Cc1ccc(S(=O)(=O)NCCC(=O)OCC(=O)N(Cc2ccccc2)C(C)(C)C)cc1	-31%	i	i	19%	12%	3%
COC(=O)[C@@]12C[C@@H](CC(=O)NCc3ccc(OC)c(OC)c3)C(=O)N(Cc3cccc4ccccc34)C1=CCC(C)(C)C2	nt	i	21µM*	nt	?	-28%
COc1cccc(-c2nc(CSCC(=O)N3CCc4ccccc43)c(C)o2)c1	0%	?	10µM*	11%	0%	12%
O=C(O)C1=C[C@@H](c2ccc(F)cc2)C[C@@H](OCCCCO)O1	-12%	i	?	-1%	2%	4%
O=C(Nc1ccccc1)Nc1ccc(F)cc1F	8.2µM*	i	i	22%	-1%	-5%
CCOc1ccccc1NC(=O)CSc1nccn1-c1cccc(C)c1	nt	i	?	nt	nt	nt
CC1(C)Oc2ccc3ccc(=O)oc3c2/C(=C/Nc2ccc(O)cc2)C1=O	?	i	?	?	?	-19%
Cn1c(C(C(=O)NCC2CCCO2)N(CCc2ccccc2)C(=O)Cn2nnc3ccccc32)nc2ccccc21 (centres undefined)	2%	i	?	0%	8%	10%
CCc1nc(SCC(=O)Nc2ccccc2OC)c2c(C)c(C)sc2n1	14%	i	9.2µM*	21µM*	-5%	-20%
Cn1nnnc1Sc1ncnc2scc(-c3ccc(C(F)(F)F)cc3)c12	6%	?	18µM*	2.1µM*	nt	nt
Cc1oc2c(O)c(O)ccc2c(=O)c1-c1cnn(-c2ccccc2)c1	?	i	3.7µM*	20%	?	?
O=C(Nc1ccc(Cl)cn1)c1ccc([N+](=O)[O-])o1	2.9µM*	i	?	12µM*	23µM*	21µM*
Cc1ccc(S(=O)(=O)N2C[C@H]3N(C(=O)OC(C)C)N(C(=O)OC(C)C)C[C@H](OC(=O)NC4CC4)[C@@]3(O)C2)cc1	nt	i	i	nt	9%	-4%
COc1ccc(OC)c2[nH]c(=O)c(CCNS(=O)(=O)c3ccccc3)cc12	-5%	i	16µM*	-9%	-1%	16%
COc1ccc(NCC(=O)Nc2ccc(Br)cc2F)c(OC)c1	6.5µM*	i	i	?	?	-5%
CCc1cc(-c2[nH]ncc2-c2ccc3c(c2)OCO3)c(O)cc1O	9%	i	9.2µM*	-14%	?	?
CC(C)c1ccc(S(=O)(=O)N2CCN(C(C)C(=O)Nc3ccccc3-c3ccccc3)CC2)cc1 (centres undefined)	2%	i	i	3%	14%	12%
Cc1ccccc1CNC(=O)C1CCN(c2nnc(N3CCCC3=O)s2)CC1	-2%	i	i	3%	-1%	-1%
COc1cccc(C(=O)N2C(C(C)C)COc3cc(Br)ccc3S2(=O)=O)c1 (centres undefined)	nt	i	i	nt	?	?
COc1ccccc1Cc1c(C2CCCCC2)nc2ccc(Cl)cn12	nt	?	i	nt	?	?
COc1cc(-c2coc3c(C(=O)NCc4cccc(Cl)c4)cccc23)ccc1O	nt	i	?	nt	?	23µM*
Clc1cc(Cl)c(OCC#CI)cc1Cl	?	nt	nt	21µM*	nt	nt
COc1cc(C2NC(=O)NC(C)=C2C(=O)OCc2ccc(C)cc2)cc(OC)c1O (centres undefined)	16%	i	i	7.3µM*	-1%	-15%
CCn1c2ccccc2c2cc(N)ccc21	17%	i	i	?	?	?
SMILES	SW480 rerep	KB-3-1 tox	KB-V1 cytotox	MCF10A rerep	HT1080NT lethal	HT1080 IDH1KD tx
Cc1ccc(S(=O)(=O)N[C@H](C(=O)N2CCC(C(=O)N[C@@H](CC(=O)O)C(=O)O)CC2)C(C)C)cc1	-13%	i	i	-7%	1%	0%
COc1ccc(C)cc1NC(=O)c1ccc2c(c1)OCO2	-14%	i	i	3%	-7%	-4%
CC(=O)c1c(N2CCN(c3ccccc3)CC2)nc(=S)n(-c2ccccc2)c1C	13%	i	i	21µM*	1%	-17%
OCCNc1c2ccccc2nc2c(F)c(F)c(F)c(F)c12	13µM*	i	?	?	?	4.6µM*
C=CCNC(=O)NC(=O)COC(=O)C(C)Oc1ccc(Cl)cc1Cl (centres undefined)	0%	i	i	0%	12%	19%
CCOC(=O)N1CCN(C(=O)c2cc(-c3ccc(OCC)cc3)nc3ccccc23)CC1	4.6µM*	4.6µM*	2.3µM*	3.7µM*	5µM*	5µM*
COc1ccccc1/C=C/C(=O)OCCCN(C)C	-5%	i	i	-10%	-2%	0%
COc1ccc(Nc2nnc(-c3ccc(C)c(S(=O)(=O)N4CCN(C)CC4)c3)c3ccccc23)cc1	nt	?	i	nt	nt	nt
COc1ccc(C)cc1S(=O)(=O)N1CCC(C)CC1	8%	i	18µM*	4%	-6%	-3%
Cc1c(NC(=O)c2ccc([N+](=O)[O-])o2)cccc1-c1nc2ncccc2o1	?	?	?	?	9.2µM*	?
CCOC(=O)c1c(N2C(=O)C=CC2=O)sc(C)c1C	9.2µM*	i	i	2.9µM*	4µM*	5µM*
CCN(CC(=O)NCc1ccc(F)cc1)Cc1cc(=O)n2ccsc2n1	-6%[1.84 µM]	i	i	?	0%	2%
O=C(CN1CCN(C/C=C/c2ccccc2)CC1)Nc1cc([N+](=O)[O-])ccc1Cl	10%	?	23µM*	14%	-9%	-2%
C#CCN(C[C@@H]1[C@@H](OC(=O)NCc2ccccc2F)[C@@H](OC(=O)NCc2ccccc2F)Cn2c(=O)ccc(=O)n21)S(=O)(=O)c1ccc(C)cc1	nt	15µM*	i	nt	6.5µM*	6.5µM*
COc1cccc(NC(=O)CN(C)C(=O)c2ccc(S(=O)(=O)Nc3ccccc3C)cc2)c1	-24%	i	i	-4%	-3%	-1%
CCOC(=O)c1c(NC(C)=O)sc2c1CCC(C=NCCCN(CC)CC)=C2Sc1ccccc1	?	?	16µM*	?	?	?
CN(C)CCNC(=O)/C(=N\O)c1ccccn1	-5%	i	i	8%	-1%	0%
COc1ccc(C2NC(=S)NC(C)=C2C(=O)Nc2ccccn2)cc1OC (centres undefined)	5%	i	i	?	3%	13%
